Source: PubChem BioAssay (NCI)
Values joined by “and” are separate entries in the source; they are usually repeats but may differ in a detail not shown here. Equal values may be shown once. The panel holds about 83,000 compounds, 20% with a hit somewhere; the sample as a whole holds those more often.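 Compound tested at a single concentration for 48 hours in 96-well plates; a percent growth value below 10 was scored as active.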 Active and inactive are the calls of the source.

System: HL-60(TB) leukemia
Experiment: NCI-60 one-dose screen, 48 h (100 = growth as untreated, 0 = no growth, -100 = all killed)
Details: 10 µM unless noted

Row | Structure (SMILES) | growth
1 | CCN(CC)CCCC(C)Nc1cnc(C(=O)Nc2cc(F)cc3cccnc23)cn1 (configuration not stated) | 85.5% (inactive) and 5.69% (active)
2 | COC(=O)C(Sc1ccc(Cl)cc1)C1SC(=S)N(Cc2ccccc2)C1=O (configuration not stated) | 76.1% (inactive)
3 | COC(=O)CCC(=O)C(=O)OC | -21% [10 mM] (active)
4 | COc1ccc(CC(=O)Nc2nn3c(-c4cc(C(F)(F)F)cc(C(F)(F)F)c4)nnc3s2)cc1 | 52% (inactive)
5 | O=C(Nc1ccc(CN2CCc3nc4cc(O)c(O)cc4cc32)cc1)c1ccc(Cl)c(Cl)c1 | 114% (inactive)
6 | CN[C@]12CC3(C=CC(=O)C=C3)O[C@@]1(Cc1ccc(OC)cc1)N(C)C(=O)N2 | -3.53% (active)
7 | O=C(Nc1cccc(Cl)c1)OCC(COC(=O)Nc1cccc(Cl)c1)(COC(=O)Nc1cccc(Cl)c1)[N+](=O)[O-] | 45% (inactive)
8 | Cc1ccncc1NC=O | 105% (inactive)
9 | O=C(Nc1ccc(Cl)c(Cl)c1)Nc1ccccc1O | 61.6% (inactive)
10 | COc1cc2c(c(OC)c1OC)-c1ccc(OC)c(=O)cc1[C@@H](NC(C)=O)CC2 | -36% (active) and -38.2% (active)
11 | CC(=O)[C@H]1CC[C@H]2[C@@H]3C[C@H](C)C4=CC(=O)CC[C@]4(C)[C@H]3C(=O)C[C@]12C | 79.7% (inactive)
12 | COc1cc(C(=O)c2ccccc2C(=O)O)c(OC)c2c1CCCC2 | 36.8% (inactive) and 97.1% (inactive)
13 | COc1ccc(NC(=O)CSc2nc(C)c(C(C)=O)n2-c2ccc(Cl)cc2)cc1 | 103% (inactive)
14 | CC(=O)c1ccc2c(c1)c1ccccc1n2C | 84.1% (inactive)
15 | O=C1OC2(c3ccccc31)c1ccc(O)c(O)c1Oc1c2ccc(O)c1O | 98.6% (inactive) and 117% (inactive)
16 | COP(=O)(OC)C(C)(C)CC(=O)CC(C#N)(C#N)C(C#N)C#N | 103% (inactive)
17 | C[C@]12C=CC(=O)C=C1CCC1C2[C@@H](O)C[C@@]2(C)C1CC[C@]2(O)C(=O)COC(=O)CCC(=O)O (some centres not stated) | 104% (inactive)
18 | CSc1nc2sc3cc(Cl)ccc3n2c(=N)c1C#N | 121% (inactive)
19 | O=C(NO)c1ccc(Cn2c(=O)n(-c3ccccc3)c(=O)c3ccccc32)cc1 | 1.26% (active)
20 | Cc1c(C(=O)NC(Cc2ccccc2)C(O)C(=O)NCc2ccc(F)cc2)[nH]c2ccccc2c1=O (configuration not stated) | 82% (inactive)
21 | O=C1Nc2cc(Cl)ccc2/C1=C/c1ccc(N2CCOCC2)s1 | 93.4% (inactive)
22 | CC(=O)[C@@H]1CCC=C2CC[C@]3(C)[C@@H](CC[C@@H]4[C@@]5(C)CCCNC(C)(C)[C@@H]5CC[C@]43C)[C@H]21 | -12.3% (active)
23 | CC1(C)Cc2c(sc3ncn4nc(-c5ccc(O)cc5)nc4c23)CO1 | 62.1% (inactive)
24 | CCOC(=O)c1c2ncccc2n2c(=O)n(-c3ccccc3C)nnc12 | 56.9% (inactive)
25 | N#Cc1cccc(F)c1 | 76.2% (inactive)
26 | Cc1cc(O)c2c(c1O)C(=O)C13C(=C2O)C(=O)C2C(O)C1C1C(O)C3C(=O)C3=C(O)c4c(O)cc(C)c(O)c4C(=O)C321 (configuration not stated) | -19.7% (active)

Row | Structure (SMILES) | growth
27 | COc1ccc(-c2cc(=O)c3c(O)cc(O)cc3o2)cc1 | 73.4% (inactive) and 103% (inactive)
28 | Clc1ccc(C2=NN(c3ccccc3)[C@H](c3cn(-c4ccccc4)nc3-c3ccccc3)C2)cc1 | 116% (inactive)
29 | Cn1cc(-c2csc(-c3cn(CCCN4CCCCC4)c4ccc(Br)cc34)n2)c2cccnc21 | 0.828% (active)
30 | COc1cccc(C2C(C#N)=C(N)Oc3cc(N)ccc32)c1 (configuration not stated) | -19% (active)
31 | CC(=O)NCC(=O)c1ccc([N+](=O)[O-])cc1 | 103% (inactive)
32 | Cc1ccccc1COc1ccc(-c2onc(C)c2-c2ccc(Cl)cc2)cc1 | 17.7% (inactive)
33 | O=C1/C(=C/c2ccccc2[N+](=O)[O-])Cc2ccccc21 | 31.7% (inactive) and 63.7% (inactive)
34 | CCCCCCCCCCCCN1CCCC(C)C1 (configuration not stated) | 55.6% (inactive)
35 | COc1cc([C@@H]2c3cc4c(cc3[C@H](O)[C@H]3COC[C@@H]23)OCO4)cc(OC)c1OC | 57.8% (inactive)
36 | CCOC(=O)c1cc2c(n1Cc1ccccc1OC)-c1oncc1CCC2 | 14.4% (inactive)
37 | CCOc1ccc(Nc2c3ccccc3nc3ccccc23)cc1 | 90.2% (inactive) and 8.63% (active) and 8.99% (active)
38 | O=C(O)Cc1ccccn1 | 106% (inactive)
39 | OC(COc1cccc2ccccc12)CN1CCN(c2ccc(Cl)cc2)CC1 (configuration not stated) | 55.5% (inactive) and 75.2% (inactive)
40 | CC(=O)N[C@H](C(=O)N[C@@H](CCCNC(=N)N)C(=O)N[C@@H](CCCCN)C(=O)N[C@@H](CCCNC(=N)N)C(=O)N[C@]1(C)CCC/C=C\CCC[C@@](C)(C(=O)N[C@@H](CC(C)C)C(=O)N[C@@H](CC(C)C)C(=O)N[C@@H](CCC(N)=O)C(=O)N[C@@H](CCC(=O)O)C(=O)N[C@@H](CCCNC(=N)N)C(=O)N[C@@H](CCC(=O)O)C(=O)N[C@@H](CC(C)C)C(=O)N[C@H](C(=O)N[C@@H](CCC(=O)O)C(N)=O)C(C)C)NC(=O)[C@H](CCCNC(=N)N)NC(=O)[C@H](CC(C)C)NC1=O)C(C)C | 104% (inactive)
41 | COc1cc(/C=N/NC(=O)c2ccccc2Nc2cccc(C(F)(F)F)c2)ccc1O | 26.9% (inactive)
42 | C[N+]1(CCC[N+]2(C)C[C@@H]3[C@H](C2)[C@@H]2C=C[C@H]3C2)CCOCC1 (some centres not stated) | 122% (inactive)
43 | NC(=O)Cc1nc(O)cc(=O)[nH]1 | 87.4% (inactive)
44 | COc1ccc(C2=C(c3cn(C)c4ccccc34)C(=O)OC2)cc1OC | 7.26% (active)
45 | O=C1OC(=O)C2C3CC(c4ccccc43)C12 (configuration not stated) | 112% (inactive)
46 | CCOC(=O)c1nnn(C(Cc2ccccc2Cl)C(=O)OCC)c1C (configuration not stated) | 96.5% (inactive)
47 | Clc1ccc(CNc2c3ccccc3nc3ccccc23)cc1 | 44.7% (inactive)
48 | O=C1NN(C(=O)c2ccccc2)C(c2ccc(Cl)c(Cl)c2)=C/C1=C\c1ccccc1[N+](=O)[O-] | 12.7% [6.75 µM] (inactive)
49 | O=C(C(=O)N1CCOCC1)c1cn(CCCn2cc(C(=O)C(=O)N3CCOCC3)c3ccccc32)c2ccccc12 | 91.9% (inactive)
50 | Nc1c(C(=O)c2ccc(Br)cc2)sc2nc3c(cc12)CCCC3 | 94.7% (inactive)
51 | O=C(O)CNC(=O)C1(N2C(=O)c3ccccc3C2=O)CCCC1 | 90.6% (inactive)
52 | O=C(c1cccc(C(=O)c2ccc3c4c(cccc24)C(=O)N(c2ccccc2)C3=O)c1)c1ccc2c3c(cccc13)C(=O)N(c1ccccc1)C2=O | 103% (inactive)

Row | Structure (SMILES) | growth
53 | Cc1oc(-c2ccc(Cl)cc2)nc1/C=C/C(=O)c1ccccc1 | 97.1% (inactive)
54 | O=P(O)(O)OC1C(OP(=O)(O)O)C(OP(=O)(O)O)C(OP(=O)(O)O)C(OP(=O)(O)O)C1OP(=O)(O)O.[Cu+2] (configuration not stated) | 92.6% (inactive)
55 | O=C1/C(=C/c2ccc3cccc(Cl)c3n2)SC(=S)N1CCc1ccc(O)cc1 | 32.4% (inactive)
56 | Cc1nn(-c2nc3ccccc3s2)c(C)c1Oc1ccccc1O | 60.3% (inactive)
57 | O=C1Nc2ccccc2/C1=C\c1nc(-c2ccccc2F)n2ccccc12 | 73.4% (inactive)
58 | COc1cc2c(cc1OC)C(C(CCCCCC(CCC(C)C)C1NCCc3cc(OC)c(OC)cc31)CCC(C)C)NCC2 (configuration not stated) | -12.4% (active)
59 | COc1cccc(-c2nc3sccn3c2-c2ccnc(NCCCNS(=O)(=O)c3ccc(C(F)(F)F)cc3)c2)c1 | 47.8% (inactive)
60 | COc1ccc(-c2c(N)noc2-c2cc(OC)c3c(c2)OCCO3)cc1 | -30.8% (active)
61 | COc1cc(C(=O)/C=C/c2c(C)n([O-])c3ccc(C(F)(F)F)cc3[n+]2=O)cc(OC)c1OC | 69% (inactive)
62 | O=C(CC(SCc1ccccc1)c1ccccc1)c1ccccc1 (configuration not stated) | 66.7% (inactive)
63 | O=C(/C=C/c1cc2ccccc2[nH]c1=O)/C=C/c1cc2ccccc2[nH]c1=O | 24.7% (inactive)
64 | COC1/C=C/OC2(C)Oc3c(C)c(O)c4c(O)c(c(/C=N/Nc5ccc([N+](=O)[O-])cc5[N+](=O)[O-])c(O)c4c3C2=O)NC(=O)C(C)=C/C=C/C(C)C(O)C(C)C(O)C(C)C(OC(C)=O)C1C (configuration not stated) | -1.29% (active)
65 | CC(=O)c1c(O)cc2c3c1OC(C)(C)C1CCC(C)(CC31)O2 (configuration not stated) | 89.2% (inactive)
66 | Cn1cnc2c(F)c(Nc3ccc(Br)cc3F)c(C(=O)NOCCO)cc21 | 16.6% (inactive)
67 | CCOC(=O)c1c(C)oc2ncnc(N3CCN(C(=S)Nc4ccccc4)CC3)c12 | 94.7% (inactive)
68 | CN(C)c1ncnc2c1nnn2C1OC(CO)C(O)C1O (configuration not stated) | 4.4% (active)
69 | C#CCOc1cccc(Nc2ncnc3c(NC(=O)C=C)cccc23)c1 | -4.75% (active)
70 | CCN(CC)CCOc1ccc(/C=N/Nc2nc3c([nH]2)c(=O)n(C)c(=O)n3C)cc1 | 97.3% (inactive) and 115% (inactive)
71 | CCCNC(=O)Nc1ccc2cc3ccc(NC(=O)NCCC)cc3nc2c1 | 74.9% (inactive)
72 | COc1ccc(-c2nc3ccc4[nH]ncc4c3c3c2CCCC3)cc1B(O)O | 64.6% (inactive)
73 | Cc1nnc(NC(=O)c2nc(S(=O)(=O)Cc3ccc(F)cc3)ncc2Cl)s1 | -30.5% (active)
74 | CCCN(CCC)C(=O)c1ccc(C)cc1 | 100% (inactive)
75 | COc1ccc(NC(=O)c2cccc(-c3cc(=O)c4c(O)c(OC)c(OC)cc4o3)c2)cc1 | 130% (inactive)
76 | COc1ccc(-c2nc3sc(-c4ccccc4)c(-c4ccccc4)n3c2/C=C/C(=O)c2ccccn2)cc1 | 50.5% (inactive)
77 | COc1ccc(C(=O)NC(=O)Nc2cc3c(cc2F)/C(=C/c2[nH]c(C)c(CCC(=O)O)c2C)C(=O)N3)c(F)c1 | 20.9% (inactive)
